# From PubChem
# Sampled rows, rich in hits. Any-hit rate of the full collection: about 6%.
# DRD3 agonist: qHTS of D3 Dopamine Receptor Agonist: qHTS | D3R DiscoveRx beta-arrestin cells, luminescence, 90 min | hit rate 0.58% among 410,000 | max activation, % | D(3) dopamine receptor (Homo sapiens), P35462; in the data active means max activation above about 30%; further: 0% is about no effect
#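 Cells at 1500/well, incubated overnight, then treated with pinned compounds (dopamine as control) for 90 min at 37 degrees C. DiscoveRx reagent added for 30 - 60 minutes at room temperature; luminescence read.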
# D1 agonist: Allosteric Agonists of the Human D1 Dopamine Receptor: qHTS. HEK293 T-REx D1 cells, calcium flux, agonist mode. AID 504660, 2011. hit rate 1% among 360,000. activation, % at 2 µM. D(1A) dopamine receptor (Homo sapiens), P21728; in the data active means activation above about 30%; further: 0% is about no effect
# Target sequence (P21728 whole entry, looked up): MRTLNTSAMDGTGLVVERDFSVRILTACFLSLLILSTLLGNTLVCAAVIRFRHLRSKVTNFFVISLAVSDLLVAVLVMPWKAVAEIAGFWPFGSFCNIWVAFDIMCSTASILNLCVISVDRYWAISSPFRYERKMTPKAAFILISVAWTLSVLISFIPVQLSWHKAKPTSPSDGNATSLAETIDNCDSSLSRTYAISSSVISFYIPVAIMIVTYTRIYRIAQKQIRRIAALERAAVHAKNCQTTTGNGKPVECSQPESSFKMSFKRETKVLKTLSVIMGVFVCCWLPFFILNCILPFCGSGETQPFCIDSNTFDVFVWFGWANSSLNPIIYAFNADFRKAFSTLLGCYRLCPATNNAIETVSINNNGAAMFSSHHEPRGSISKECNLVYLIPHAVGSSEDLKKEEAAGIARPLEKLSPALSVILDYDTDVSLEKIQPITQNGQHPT
#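 Inducible HEK293 T-REx D1 cells, force-coupled to calcium signalling, were plated at 4000 cells/well with tetracycline and held overnight at 30 C. After no-wash calcium dye loading, compound-evoked calcium rise over 180 s flagged agonists.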
# DRD3 antagonist: qHTS of D3 Dopamine Receptor Antagonist: qHTS; D(3) dopamine receptor (Homo sapiens), P35462; D3R cells, DiscoveRx beta-arrestin luminescence, antagonist mode; stronger effect = lower value; max response, negative = inhibition, %; hit rate 2.5% among 360,000; AID 652054, 2013; in the data active means max response below about -50%; inconclusive means no clear call, values can overlap the other calls; further: on the % scale 0 is the no-effect control and ±100 the full control effect
#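 Cells expressing the human receptor were seeded at 1500 cells/well, incubated overnight at 37 degrees C in 5% CO2, then exposed to library compounds with dopamine controls for 90 minutes at 37 degrees C before luminescent detection.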
# D1 antag: Antagonist of Human D 1 Dopamine Receptor: qHTS; D(1A) dopamine receptor (Homo sapiens), P21728; HEK293 TREx D1 cells, calcium flux, dopamine EC80; stronger effect = lower value; activity change, negative = inhibition, % at 10 µM; hit rate 3.2% among 360,000; in the data active means activity change below about -30%; further: on the % scale 0 is the no-effect control and ±100 the full control effect
#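 HEK293 T-REx cells expressing inducible, force-coupled D1 receptor; no-wash Ca dye, 30–90 min RT. Cmpd → 180 s read at 1 Hz → EC80 DA → 180 s read.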
# D1 potentiator: Potentiators of Human D1 Dopamine Receptor: qHTS; HEK293 TREx D1 cells, calcium flux, dopamine EC20 potentiation; potentiation, % at 10 µM; hit rate 0.036% among 360,000; AID 504651, 2011; in the data active means potentiation above about 30%; further: 0% is about no effect
# Active calls of the source: *; ? = inconclusive; . = no result given.
SMILES,DRD3 agonist,D1 agonist,DRD3 antagonist,D1 antag,D1 potentiator
O=C(N/N=C/c1ccc(O)cc1)c1csc2ccccc12,-2,1,-11,-57*,-2
CC(C)CC1Nc2ncnc(N3CCCCC3)c2N(Cc2ccc(Br)cc2)C1=O (centres undefined),0,5,-8,-8,-8
CC(=O)Oc1cccc2c1C(=O)c1c(OC(C)=O)cc(C(=O)O)cc1C2=O,0,0,-122*,-10,-3
O=C(NCC1CCCO1)c1ccc(Cl)c(S(=O)(=O)N2CCCCC2)c1 (centres undefined),6,4,4,-16,0
COC(=O)c1ccc(CSc2ccc3nnc(-c4cccnc4)n3n2)o1,.,2,.,-46*,-14
CCOC(=O)c1c(NC(=O)c2nc(S(C)(=O)=O)ncc2Cl)sc(C(C)=O)c1C,7,1,.,-31*,2
CCN(CC)c1ccc2cc(-c3nnc(-c4cccc(Cl)c4)o3)c(=O)oc2c1,-3,416*,.,-14,38*
Cc1ccc(NC(=O)CCCSc2nc3ccccc3[nH]2)cc1,-1,1,3,-33*,-1
COc1ccc(Nc2ccnc3ccccc23)cc1,-7,14,-21,-43*,-8
CCN(C[C@H]1N[C@@](Cc2ccccc2)(C(=O)OC)[C@H]2C(=O)N(C)C(=O)[C@@H]12)C(=O)COc1ccccc1,-15,.,2,.,.
C/C(=N\NC(=O)CN1CCN(S(=O)(=O)c2ccc(C)cc2)CC1)c1cccnc1,-17,1,-52*,11,-4
C[C@H]1CCC[C@]2(O[C@H](CCO)C[C@H](O)[C@H]2O)O1,37*,.,11,.,.
Cc1ccc(OCc2nc(-c3ccc(C(=O)NCCc4ccc(Cl)cc4)cc3)oc2C)cc1,-5,1,.,-3,-3
O=C1CC(c2ccco2)CC(O)=C1C=Nc1cc(Cl)ccc1O (centres undefined),-9,9,0,-2,7
CC(C)C[C@H]1CN(CCCC[C@@H]2CNC(=O)C(=O)N2CC2CCCCC2)C(=O)C(=O)N1Cc1ccccc1,2,.,45,.,.
N#Cc1nc(COc2ccc(F)cc2)oc1N1CCC(Cc2ccccc2)CC1,-4,48*,4,0,2
CCN(CC)c1ccc2cc(C=O)c(=O)oc2c1,-5,187*,-55*,3,-4
COc1ccc(OC)c(N(CC(=O)N2CCOCC2)S(C)(=O)=O)c1,17,2,5,16,-6
Cn1c(=O)c2sccc2n2c(CCCC(=O)Nc3ccc(F)c(F)c3)nnc12,-2,3,.,-1,3
COc1ccc(NC(=O)C(=O)NCCc2csc3nc(-c4ccccc4C)nn23)cc1,5,0,.,-8,4
O=C(NCc1ccc(F)cc1)c1ccc(Nc2nc3ccccc3n3nnnc23)cc1,-1,1,.,-30*,-1
CN(C)C(CNC(=O)c1ccc(C2SCCS2)cc1)c1ccccc1 (centres undefined),-26,4,-53*,-22,1
COc1ccc(/C=C2\CCC/C(=C\C=N\N(C)C)C2=O)cc1,-1,14,0,-35*,-2
COc1ccc2oc(C(=O)OCC(=O)NC3(C#N)CCCC3)c(C)c2c1,4,9,5,-49*,-6
O=C(CC1Nc2c3ccccc3nc(=S)n2C1=O)NC1CCCCC1 (centres undefined),.,2,.,-4,1
SMILES,DRD3 agonist,D1 agonist,DRD3 antagonist,D1 antag,D1 potentiator
O=C(NCCN1CCOCC1)c1cc2sccc2n1Cc1ccc(Cl)cc1,-34,2,-96*,-18,-3
CC1(C)C[C@@H](O)CC2(C1)C[C@]1(C)CC(O)[C@H]2C(C)(C)C1 (some centres undefined),0,.,7,.,.
O=C(N/N=C/c1cc([N+](=O)[O-])ccc1O)C1C2CCCCC21 (centres undefined),.,0,.,-6,-1
CCOc1c(Cl)cc(CNc2ccc3[nH]c(=O)[nH]c3c2)cc1OC,-1,0,.,-11,1
CSc1ccc(/C=N/NC(=O)CN2CCN(Cc3ccc(Cl)cc3)CC2)cc1,-10,38*,?,-13,-6
COc1cccc(-c2nc(CS(=O)(=O)CC(=O)NCCc3ccccc3)c(C)o2)c1,2,15,4,3,0
COc1ccc(S(=O)(=O)NCc2cccnc2)cc1Br,18,15,47,-32*,-6
CCCCCCCCNS(=O)(=O)CCNCc1ccccc1,5,.,-18,.,.
Cc1coc2cc3oc(=O)c(CCC(=O)NC4CC4)c(C)c3cc12,3,6,6,-22,-3
Cc1cc(N2CCCC2)c(F)cc1/C=C\[N+](=O)[O-],-2,400*,-7,15,23
CC(C)CNc1nc(S(=O)(=O)c2ccccc2)c(Cl)s1,-7,2,-7,-37*,-7
Cc1ccc(C)c(NC(=S)N/N=C2\CCc3ccccc32)c1,-1,1,-28,2,4
Cc1ccc(-n2nc(-c3ccc(OC(F)(F)F)cc3)cc2N)cc1C,2,3,19,-32*,-4
Nc1c(C(=O)N/N=C/c2cccnc2)oc2nc(-c3ccccc3)cc(-c3ccco3)c12,26,1,57,-2,-10
Cc1ccc(S(=O)(=O)N(C)CCCC(=O)Nc2ccc(C)cc2C)cc1,16,18,11,-52*,-2
Cc1nn(C)c(C)c1/C=N/NC(=O)C(C)(C)Oc1ccc(Cl)cc1,-11,0,-12,-38*,3
COc1ccccc1-c1csc(C(O)(c2ccccc2)C(F)(F)F)n1 (centres undefined),-9,.,-2,.,.
CN(CCOc1cccc(C(F)(F)F)c1)Cc1ccccc1,-13,0,-87*,.,-2
O=C(c1ccc(Br)cc1)N1CCN(Cc2ccccc2)CC1,-4,1,?,-57*,-30
COc1cc(OC)cc(C(=O)N2CCC(N3CCN(c4ccccc4OC)CC3)CC2)c1,0,-1,-53*,2,-4
O=C(N/N=C\c1c(O)ccc2ccccc12)c1cncc(Br)c1,30,314*,8,-21,5
CC(C)(C)c1ccc(OCC(=O)NCCN2CCCC2)cc1,0,15,-57*,10,5
CCOC(=O)Cc1csc(NC(=O)c2cccs2)n1,-9,11,-16,-17,-4
CC(C)CC(NC(=O)C1CCC(C)CC1)C(=O)Nc1ccccc1F (centres undefined),4,1,3,10,-4
COc1cc(NC(=O)C[n+]2ccc(C(=O)c3ccccc3)cc2)cc(OC)c1,-20,.,-72*,.,.
CCn1c(-c2ccc(-c3ccccc3)cc2)c[nH]c1=S,-3,5,-12,-1,-2
CCC1Nc2ncnc(N3CCOCC3)c2N(Cc2ccc(OC)cc2)C1=O (centres undefined),10,.,3,.,.
Cc1cc2c(s1)c1cnn(Cc3ccccc3Br)c(=O)c1n2C,.,2,.,5,-6
COc1ccc(CCNC(=O)c2ccnc(C(C)(C)C)c2)cc1OC,-8,.,-14,.,.
O=C(COC(=O)C1CCCCC1)Nc1cccc(Br)c1,-2,0,-5,-11,-2
